Drawing on PubChem BioAssay (NCI), this text covers growth for eight molecules.

Among the test systems are MOLT-4 leukemia; SR leukemia; RPMI-8226 leukemia; OVCAR-8 ovarian; OVCAR-5 ovarian; OVCAR-4 ovarian; SK-OV-3 ovarian; IGROV1 ovarian; HS 578T breast; NCI/ADR-RES ovarian; T-47D breast; MDA-MB-435 melanoma; SW-620 colon; MCF7 breast; HCT-116 colon; HCC-2998 colon; KM12 colon; OVCAR-3 ovarian; BT-549 breast.
Experiment in all cases: NCI-60 one-dose screen, 48 h (100 = growth as untreated, 0 = no growth, -100 = all killed)
Common to all, as to conditions: 10 µM unless noted

The panel holds about 83,000 compounds, 20% with a hit somewhere; the sample as a whole holds those more often.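 The test compound was applied at a single concentration to cells in 96-well plates for 48 hours, and percent growth was recorded.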 A number with no mark means an inactive call. Activity calls are given as the source filed them. How the source made its calls: active means growth percent below 10; inactive means the rest.

As for `C[C@@]12CCCc3coc(c31)C(=O)c1cc3c(cc12)C(=O)C1=C(NCCS1(=O)=O)C3=O`, the growth is -31.5% (active) in the assay with MOLT-4 leukemia; -13.3% (active) with SR leukemia; -30.4% (active) in the assay with RPMI-8226 leukemia; -13.1% (active) with OVCAR-8 ovarian; -28.3% (active) with OVCAR-5 ovarian; -89.3% (active) with OVCAR-4 ovarian. Further, the growth was -12.6% (active) in the assay with SK-OV-3 ovarian; -23.9% (active) in the assay on IGROV1 ovarian; -12.3% (active) with HS 578T breast; 81.5% in the assay with NCI/ADR-RES ovarian; -45.9% (active) in the assay on T-47D breast; -83.5% (active) in the assay on MDA-MB-435 melanoma. Also, the growth is -43.8% (active) in the assay on SW-620 colon; -54.1% (active) in the assay with MCF7 breast; -16.5% (active) with HCT-116 colon; -30.8% (active) with HCC-2998 colon; 4.16% (active) with KM12 colon.
As to `CCC(Br)(CC)C(=O)NC(N)=O`, the growth in the assay on MOLT-4 leukemia is 99.2%; in the assay with SR leukemia it was 105%; in the assay with RPMI-8226 leukemia, 109%; in the assay on OVCAR-8 ovarian, 113%; in the assay on OVCAR-5 ovarian it was 101%; in the assay on OVCAR-4 ovarian, 101%. The growth in the assay with SK-OV-3 ovarian is 114%; in the assay on IGROV1 ovarian, 110%; with OVCAR-3 ovarian it was 111%; with NCI/ADR-RES ovarian it was 116%; with T-47D breast, 101%; in the assay on MDA-MB-435 melanoma, 102%. Moreover, the growth in the assay on SW-620 colon is 110%; in the assay with MCF7 breast, 94.6%; in the assay with HCT-116 colon it was 93%; with KM12 colon, 104%.
In the case of `O=[N+]([O-])c1cc(Br)c(O)c(Br)c1`, the growth in the assay with MOLT-4 leukemia was 107%; in the assay with SR leukemia, 102%; with RPMI-8226 leukemia, 98.9%; in the assay with OVCAR-8 ovarian, 99.1%; with OVCAR-5 ovarian it was 115%; with OVCAR-4 ovarian, 122%. Also, the growth in the assay on SK-OV-3 ovarian was 103%; with IGROV1 ovarian, 111%; in the assay with HS 578T breast it was 109%; in the assay on NCI/ADR-RES ovarian it was 104%; in the assay on T-47D breast, 115%; in the assay on MDA-MB-435 melanoma, 111%. In addition, the figures for the growth with SW-620 colon, in the assay on MCF7 breast and in the assay on HCT-116 colon were 108%, 94.3% and 97.3%, respectively.
On to `O=C(CBr)OCCOC(=O)CBr`, for which the growth in the assay with MOLT-4 leukemia is 64.1%; with SR leukemia, 8.37% (active); with RPMI-8226 leukemia, 33.8%; with OVCAR-8 ovarian, 93.7%; in the assay on OVCAR-5 ovarian it was 117%; in the assay on OVCAR-4 ovarian it was 38.3%. In addition, the growth is 133% in the assay on SK-OV-3 ovarian; -45.8% (active) with IGROV1 ovarian; 3.4% (active) with HS 578T breast; 99.9% with NCI/ADR-RES ovarian; 79.5% with T-47D breast; 65.4% with BT-549 breast. Moreover, the growth with MDA-MB-435 melanoma was 91.6%; in the assay with SW-620 colon it was 58.1%; in the assay on MCF7 breast, 68.5%; in the assay on HCT-116 colon, 69.2%; with HCC-2998 colon, 110%; with KM12 colon it was 99.5%.
Take `C[C@]12CC[C@H]3[C@@H](C[C@@H]4SC(Nc5cccc(F)c5)=N[C@@]45CC(=O)CC[C@]35C)[C@@H]1CCC2=O`: the growth in the assay with MOLT-4 leukemia was -3.78% (active); in the assay with SR leukemia, -11.9% (active); in the assay on RPMI-8226 leukemia it was -22.3% (active); with OVCAR-8 ovarian, 39.6%; with OVCAR-5 ovarian, 65.5%; in the assay with OVCAR-4 ovarian, 59.2%. Also, the growth was -18.4% (active) in the assay with SK-OV-3 ovarian; 60% in the assay on IGROV1 ovarian; 35.4% with HS 578T breast; 55.4% with NCI/ADR-RES ovarian; -0.755% (active) with T-47D breast; -8.61% (active) with BT-549 breast. Also, the growth in the assay on MDA-MB-435 melanoma was 35.9%; in the assay on MCF7 breast, 4.46% (active); in the assay on HCT-116 colon, -68.8% (active); in the assay on HCC-2998 colon it was 75.5%; with KM12 colon, 38.7%.
Consider `C/C(=C\c1ccn(-c2ccc(N)cc2F)n1)[C@@H]1C[C@@H]2O[C@]2(C)CCC[C@H](C)[C@H](O)[C@@H](C)C(=O)C(C)(C)[C@@H](O)CC(=O)O1`, for which the growth was 10.6% in the assay on MOLT-4 leukemia; 13.8% in the assay on SR leukemia; 7.57% (active) in the assay on RPMI-8226 leukemia; 18.7% in the assay on OVCAR-8 ovarian; 23.5% in the assay on OVCAR-5 ovarian; 61.1% with OVCAR-4 ovarian. Besides, the growth in the assay on SK-OV-3 ovarian was 33.9%; with IGROV1 ovarian it was 34.8%; in the assay with HS 578T breast, -1.48% (active); in the assay on NCI/ADR-RES ovarian it was -11.9% (active); in the assay with T-47D breast, 35.5%; with MDA-MB-435 melanoma it was -30% (active). For the same molecule, the growth with SW-620 colon is 35.1%; in the assay with MCF7 breast, 16.7%; with HCT-116 colon, 12.2%; in the assay on HCC-2998 colon it was -15% (active); in the assay on KM12 colon, 10.2%.
Consider `CCC1(NC(=O)c2cc(F)c(F)c(F)c2F)C(=O)NC(=O)N(C(C)C)C1=O` (centres undefined), for which the growth in the assay on MOLT-4 leukemia is 55%; in the assay with SR leukemia it was -18.6% (active); with RPMI-8226 leukemia, 107%; with OVCAR-8 ovarian, 79.4%; in the assay on OVCAR-5 ovarian, 109%; with OVCAR-4 ovarian, 84.6%. The growth in the assay on SK-OV-3 ovarian was 150%; in the assay on IGROV1 ovarian it was -56.8% (active); in the assay on NCI/ADR-RES ovarian it was 105%; in the assay with T-47D breast, 214%; in the assay with BT-549 breast, 72.9%; with MDA-MB-435 melanoma it was 59.8%. Also, the growth was 62.7% in the assay on SW-620 colon; 96.4% in the assay on MCF7 breast; 99% in the assay on HCT-116 colon; -55.8% (active) in the assay with HCC-2998 colon; 139% in the assay on KM12 colon.
On to `C#COc1cccc(Nc2ncnc3cc(NC(=O)CF)ccc23)c1`, for which the growth was 5.47% [6.25 µM] (active) with MOLT-4 leukemia; 20.9% [6.25 µM] in the assay on SR leukemia; 62.4% [6.25 µM] with RPMI-8226 leukemia; 42.5% [6.25 µM] in the assay on OVCAR-8 ovarian; 87.2% [6.25 µM] in the assay with OVCAR-5 ovarian; 75% [6.25 µM] with OVCAR-4 ovarian. The growth in the assay with SK-OV-3 ovarian was 34.8% [6.25 µM]; in the assay with IGROV1 ovarian, 52.4% [6.25 µM]; in the assay on OVCAR-3 ovarian, 12% [6.25 µM]; with NCI/ADR-RES ovarian it was 35.3% [6.25 µM]; in the assay on T-47D breast, 40.9% [6.25 µM]; with MDA-MB-435 melanoma, -34.2% [6.25 µM] (active). Moreover, the growth with SW-620 colon is 25.8% [6.25 µM]; with MCF7 breast it was 30.6% [6.25 µM]; in the assay on HCT-116 colon, 19% [6.25 µM]; in the assay on HCC-2998 colon, 63.8% [6.25 µM]; in the assay on KM12 colon, 28.6% [6.25 µM].
